Inconclusive results are not listed. The source made the active and inactive calls. The call rests on the fitted dose curve.
On the % scale 0 is the no-effect control and ±100 the full control effect; potency means the concentration at half of the fitted maximal effect.

Chain of 5-hydroxytryptamine receptor 2A (Homo sapiens) (P28223 whole entry, looked up): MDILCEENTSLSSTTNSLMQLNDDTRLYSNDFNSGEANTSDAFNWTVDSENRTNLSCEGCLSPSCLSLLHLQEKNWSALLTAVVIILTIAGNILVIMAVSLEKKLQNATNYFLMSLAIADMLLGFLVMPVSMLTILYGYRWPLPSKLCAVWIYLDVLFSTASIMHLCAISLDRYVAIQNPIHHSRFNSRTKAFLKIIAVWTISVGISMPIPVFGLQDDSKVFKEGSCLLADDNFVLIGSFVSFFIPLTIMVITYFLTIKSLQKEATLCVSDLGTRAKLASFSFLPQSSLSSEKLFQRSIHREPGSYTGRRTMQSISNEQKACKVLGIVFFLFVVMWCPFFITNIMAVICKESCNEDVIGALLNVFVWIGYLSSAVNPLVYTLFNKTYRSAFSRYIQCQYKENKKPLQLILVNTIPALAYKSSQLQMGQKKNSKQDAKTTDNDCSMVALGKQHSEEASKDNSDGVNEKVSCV

For this experiment, the target named is 5-hydroxytryptamine receptor 2A (Homo sapiens) (UniProt P28223). In words: 5-hydroxytryptamine receptor 2A (HTR2A) small molecule antagonists, cell-based qHTS assay (AID 1963586). Further: nearly all actives have a fitted effect of over 45% in size. As to conditions: HTR2A-CHO cells, DOI-induced calcium flux, fluorescence; series mostly up to 61.5 µM; activity, negative = inhibition: at the top concentration. An excerpt:
National Center for Advancing Translational Sciences [NCATS]
Division of Preclinical Innovation [DPI]
U.S. Environmental Protection Agency [EPA]
National Institutes of Environmental Health Sciences [NIEHS]
National Toxicology Program [NTP]
U.S. Food and Drug Administration [FDA]
The HTR2A receptor is a subtype of the 5-HT2 receptor that belongs to the serotonin receptor family and is a G protein-coupled receptor (GPCR). The HTR2A-CHO cell line stably expressing human 5-hydroxytryptamine receptor 2A (HTR2A) can be used for screening antagonists of interactions between 5-HT2 and its ligands. The HTR2A-CHO calcium flux assay is a homogeneous fluorescence-based assay for detecting the intracellular calcium level using FDSS kinetic plate reader system.
Tox21 Assay Protocol Summary:
HTR2A-CHO cells were dispensed at 2000 cells/3uL/well in 1536-well black-clear bottom plates using a Multidrop Dispenser. After the assay plates were incubated at a 37 C/5% CO2 incubator for 18 h, 3 uL of Dye Loading Buffer was transferred to the assay plate by a Flying Reagent Dispenser. The assay plates were incubated at 37 C for 1h. For antagonist mode, 23 nL of compounds dissolved in DMSO, positive controls or DMSO only was transferred to the assay plate by a pin tool. After 5 min incubation at room temperature, 1.5 uL of 4-Iodo-2,5-dimethoxy-alpha-methylbenzeneethanamine hydrochloride (DOI) at 4nM was added to each well. The fluorescence intensity in the plates was measured using FDSS 7000EX kinetic plate reader for 3 min at 1 sec intervals.
On to `CC1(C)COP(Oc2ccccc2)OC1`, for which the “activity, negative = inhibition” value was -0.0647% (inactive).
Same read-out and setting: then `CCOP(=O)(O)C(N)=O`, with 11.5% (inactive); and `CC(C)[C@H](C(=O)OC(C#N)c1cccc(Oc2ccccc2)c1)c1ccc(OC(F)F)cc1` (stereo not given in full), with -17.2% (inactive); and `CC(C)(N)Cc1ccc(Cl)cc1`, with 5.37% [at 28.5 µM] (inactive).
Still for that read-out and setting: then `CCOC(=O)CCl`, with 10.6% (inactive); and `COc1ccc(-c2ccccc2)cc1NNC(=O)OC(C)C`, with 1.65% (inactive).
On the same count and under the same terms, then `O=[N+]([O-])c1ccc(F)c([N+](=O)[O-])c1`, with 5.11% (inactive).
Take `CC(C)NCC(O)c1ccc(N)c(C#N)c1` (stereo not given): the Potency is 18.3 µM (active).
For `N#CN`, the “activity, negative = inhibition” value was 0.159% [at 159 µM] (inactive).
Still for that read-out and setting: then `S=C=NCc1ccccc1`, with -7.53% (inactive); and `O=C(Cl)C(Cl)(Cl)Cl`, with 63.8% (inactive); and `COC(=O)N(C(=O)N1CO[C@@]2(C(=O)OC)Cc3cc(Cl)ccc3C2=N1)c1ccc(OC(F)(F)F)cc1`, with 15.7% (inactive).
With `NS(=O)(=O)C(F)(F)C(F)(F)C(F)(F)C(F)(F)C(F)(F)C(F)(F)C(F)(F)C(F)(F)F`, the “activity, negative = inhibition” value is -23.9% (inactive).
Take `CC(=O)[O-].CC(=O)[O-].CC(=O)[O-].[Sb+3]`: the activity, negative = inhibition is 0.713% [at 2.12 µM] (inactive).
Consider `CC(=O)OC1(c2ccccc2)CCN(CCc2ccccc2)CC1`, for which the Potency is 9.65 µM (active).
For the compound `Nc1ccccc1C(=O)OC/C=C/c1ccccc1`, the “activity, negative = inhibition” value was -0.702% (inactive).
On the same count and under the same terms, the result for `CC(=O)[C@H]1CC[C@H]2[C@@H]3CC[C@H]4C[C@H](O)CC[C@]4(C)[C@H]3C(=O)C[C@]12C` reads -2.87% [at 28.5 µM] (inactive).
The same measure, in the same setting: the result for `CCOP(=O)(OCC)Oc1cc(C)nc(C(C)C)n1` reads -17.6% (inactive).
Take `COc1ccccc1N1CCNCC1`: the Potency is 0.729 µM (active).
On to `Clc1cc(C(Cl)(Cl)Cl)cnc1Cl`, for which the “activity, negative = inhibition” value was -8.5% (inactive).
The same measure, in the same setting: the result for `CN1CCN(C(=O)O[C@H]2c3nccnc3C(=O)N2c2ccc(Cl)cn2)CC1` reads -1.92% [at 28.5 µM] (inactive); that for `CCC/C(=N\OCC)C1=C(O)CC(CC(C)SCC)CC1=O` (stereo not given), 5.27% (inactive); that for `ClC(Cl)C(Cl)Cl`, 21.5% (inactive).
For the compound `O=S(=O)(O)C(F)(F)C(F)(F)C(F)(F)C(F)(F)F`, the “activity, negative = inhibition” value is 24.8% (inactive).
The same measure, in the same setting: the result for `[C-]1=CC=CC1.[Cl][Zr+2][Cl].c1cc[cH-]c1` reads -9.37% (inactive); that for `O=C(Nc1ccc(F)cc1F)c1cccnc1Oc1cccc(C(F)(F)F)c1`, -16.7% (inactive); that for `CC(Cl)(Cl)[N+](=O)[O-]`, 17.4% (inactive).
`CCCN(CCC)CCc1c[nH]c2ccccc12`: the Potency is 0.0131 µM (active).
For the compound `O=[N+]([O-])c1ccc2ccc3cccc4ccc1c2c34`, the “activity, negative = inhibition” value was 15.7% (inactive).
The same measure, in the same setting: then `CCC[CH2][Sn]([CH2]CCC)([CH2]CCC)[CH2]CCC`, with -2.29% (inactive); and `CCN(CC)C(=O)[C@@H]1C=C2c3cccc4[nH]cc(c34)C[C@H]2N(C)C1`, with -51.2% [at 159 µM] (inactive); and `COc1ccc(C(=O)c2c(C)n(CCN3CCOCC3)c3ccccc23)cc1`, with 1.67% [at 28.5 µM] (inactive).
Still for that read-out and setting: then `CCOC(=O)C(SP(=S)(OC)OC)c1ccccc1` (stereo not given), with -3.65% (inactive); and `C#CC(C)(C)O`, with 0.284% (inactive).
For the compound `Cc1cc(SCc2sc(-c3ccc(C(F)(F)F)c(F)c3)nc2C)ccc1OCC(=O)O`, the Potency was 42.1 µM (active).
Still for that read-out and setting: then `Clc1ccccc1-c1ccccc1Cl`, with 47.9 µM (active).
With `Nc1ccc(N=Nc2ccccc2)cc1`, the “activity, negative = inhibition” value was -0.146% (inactive).
On the same count and under the same terms, the result for `O=C1OC(=O)C2C1C1(Cl)C(Cl)=C(Cl)C2(Cl)C1(Cl)Cl` (stereo not given) reads -26.3% (inactive).
Take `COP(=O)(OC)OC(Br)C(Cl)(Cl)Br` (stereo not given): the Potency entry was “inactive”.
As for `ClC1=C(Cl)C2(Cl)C(CBr)CC1(Cl)C2(Cl)Cl` (stereo not given), the Potency entry was “inactive”.

Source of the values: PubChem BioAssay (Tox21).
